Records with an inconclusive call do not appear. A number with no mark means an inactive call. Active and inactive are the calls of the source. Calls come from the whole dose curve; as a rule, active = well fitted inhibition curve with a large enough effect; inconclusive = small, poorly fitted or top-dose-only effect; inactive = no such curve, though single readings can be large or run the other way.

25 compounds from PubChem BioAssay AID1347414 (National Center for Advancing Translational Sciences (NCATS), 2020) can be followed below.
% is set by controls: 0 for no effect and ±100 for the full control effect; potency is the fitted concentration of half-maximal effect.

The test in a line: qHTS to identify inhibitors of the type 1 interferon - major histocompatibility complex class I in skeletal muscle: Secondary screen by immunofluorescence.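 For activity change, negative = inhibition: digitonin at 100 µM served as the cytotoxic control.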 Note: nearly all actives have a fitted effect of over 70% in size. To be noted: C25cl48 myoblasts, IFN-b induced HLA-ABC immunofluorescence, 24 h, Viability; series mostly up to 49.8 µM; activity change, negative = inhibition: at the top concentration. The text has this:
Assay Submitter (PI): Travis B. Kinder Ph.D. & James Inglese Ph.D. Assay Development and Screening Technology Laboratory (ADST) National Center for Advancing Translational Sciences (NCATS), Rockville, MD National Institute of Health (NIH), Bethesda, Maryland Idiopathic inflammatory myopathies, collectively referred to as myositis, are a group of rare autoimmune diseases characterized by skeletal muscle inflammation, weakness, and usually accompanied by systemic pathologies of the skin, lungs, or vasculature. Current immunosuppressive therapies and glucocorticoids are often not curative and are accompanied by harsh side effects, especially in children with juvenile myositis. We initiated a drug repurposing and development program to identify more targeted, less toxic therapeutics to treat myositis. Although its cause is not known, muscle from a subset of patients have an abundance of the inflammatory type 1 interferon (IFN) and a down-stream product major histocompatibility complex class I (MHC class I), which are both thought to contribute to damage and weakness. We conducted quantitative high throughput screening (qHTS) on 6,576 compounds (4,679 unique) through a series of cell-based assays to identify those that inhibit the IFN-stimulated expression of MHC class I in muscle precursor cells (myoblasts). The compound identification and evaluation strategy utilized a primary screen with reporter-tagged MHC class I in genome-engineered myoblasts, ATP content counter screen for viability, HLA-ABC immunofluorescence secondary screen, and HLA-B RT-qPCR tertiary screen. To verify activity of compounds identified by qHTS in HLA-B HiBit reporter cells, compounds were assayed by high throughput HLA-ABC immunofluorescence. Briefly, 216 compounds identified from primary and counter screening as inhibitory with minimal cytotoxicity were dispensed into black/clear bottom […] using acoustic dispensing in an 11-point, 1:3 titration with a high final concentration of 50 uM. Normal immortalized human myoblasts C25cl48 were added to the plates with 4.0 ng/ml human IFN-beta for 24 hours, fixed, stained by immunofluorescence for HLA-ABC protein, nuclei, and cell body, and analyzed by laser scanning cytometry as described by Auld et al., 2006. References: Auld DS, Johnson RL, Zhang Y, Veith H, Jadhav A, Yasgar A, Simeonov A, Zheng W, Martinez ED, Westwick JK, Austin CP, Inglese J. 2006. Fluorescent protein-based cellular assays analyzed by laser-scanning microplate cytometry in 1536-well plate format. Methods Enzymol 414:566-89. doi:10.1016/S0076-6879(06)14029-X
PROTOCOL TABLE (as described by Inglese et al., 2007) SEQUENCE No. (e.g., 1, 2, 3, etc.); […] (e.g., Cells, Incubation, Reagent, etc.); VALUE; DESCRIPTION 0; Compounds; 25 nl; Follow-up compounds dispensed at 25 nl/well with Labcyte Echo 655 acoustic dispenser in triplicate Aurora ChemLib 1536K black/clear bottom, low base, TC 1536-well plates (00019324). Also dispensed 25 nl/well DMSO control, ruxolitinib IFN-b inhibitor control titration, and digitonin cytotoxic control 1a; Cells; 5 uL; Multidrop Combi (Thermo Scientific) to seed 125 cells/well into eight plates in 5 ul/well of iHSKM growth medium (GM) without dexamethasone into columns 1+2. Add metal lids with gas-exchange holes 1b; Cells; 5 uL; Multidrop Combi (Thermo Scientific) to seed 125 cells/well into eight plates in 5 ul/well of iHSKM GM without dexamethasone + 4 ng/ml IFN-b into columns 3 - 48. […]
(In general: In qHTS, concentration-response curves come from the screen itself.)
For the compound `CC(C)(O)/C=C\C(=O)[C@](C)(O)[C@H]1[C@H](O)C[C@]2(C)[C@@H]3CC=C4[C@@H](C=C(O)C(=O)C4(C)C)[C@]3(C)C(=O)C[C@@]12C`, the Potency is 16.2 µM (active).

Take `CC[C@@]1(O)C(=O)OCc2c1cc1n(c2=O)Cc2cc3ccccc3nc2-1`: the Potency result was “inactive”.

Take `O=c1[nH]c2ccc(Cl)cc2c(N[C@@H]2CN3CCC2CC3)c1-c1nc2ccccc2[nH]1`: the Potency is 4.58 µM (active).

On to `COC(=O)[C@]12CCC(C)(C)C[C@H]1[C@H]1C(=O)C=C3[C@@]4(C)C=C(C#N)C(=O)C(C)(C)[C@@H]4CC[C@@]3(C)[C@]1(C)CC2`, for which the Potency is 3.64 µM (active).

For the compound `Cc1sc2c(c1C)C(c1ccc(Cl)cc1)=N[C@@H](CC(=O)Nc1ccc(O)cc1)c1nnc(C)n1-2`, the “activity change, negative = inhibition” value was 23.5%.

Regarding `C[C@@H]1O[C@@H](O[C@@H]2C=C3CC[C@@H]4[C@H](CC[C@]5(C)[C@@H](c6ccc(=O)oc6)CC[C@]45O)[C@@]3(C)CC2)[C@H](O)[C@H](O)[C@H]1O`, the “activity change, negative = inhibition” value was 14.8%.

Consider `Cc1sc2c(c1C)C(c1ccc(Cl)cc1)=N[C@@H](CC(N)=O)c1nnc(C)n1-2`, for which the “activity change, negative = inhibition” value was 5.41%.

Regarding `CN(C)c1cc2c(cc1Sc1nc3c(N)nccc3n1CCNCC(C)(C)C)OCO2`, the “activity change, negative = inhibition” value is 3.61%.

`CC(C)(C)c1cc(C=C(C#N)C#N)cc(C(C)(C)C)c1O`: the “activity change, negative = inhibition” value is 2.35%.

For the compound `C/C1=C/C[C@@H](/C(C)=C/c2csc(C)n2)OC(=O)C[C@H](O)C(C)(C)C(=O)[C@H](C)[C@@H](O)[C@@H](C)CCC1`, the “activity change, negative = inhibition” value was -13.6%.

Take `CC(=O)OC[C@H]1O[C@@H]([S-])[C@H](OC(C)=O)[C@@H](OC(C)=O)[C@@H]1OC(C)=O.CC[PH+](CC)CC.[Au]`: the Potency was 1.62 µM (active).

Turning to `C[C@@H]1O[C@@H](O[C@H]2C[C@@H](O)[C@]3(CO)[C@H]4[C@H](O)C[C@]5(C)[C@@H](C6=CC(=O)OC6)CC[C@]5(O)[C@@H]4CC[C@]3(O)C2)[C@H](O)[C@H](O)[C@H]1O`, the “activity change, negative = inhibition” value is 1.82%.

`CC1(C)CC[C@]2(NC(=O)C(C)(F)F)CC[C@]3(C)[C@H](C(=O)C=C4[C@@]5(C)C=C(C#N)C(=O)C(C)(C)[C@@H]5CC[C@]43C)[C@@H]2C1`: the Potency was 4.08 µM (active).

Regarding `CC1=C(O)C(=O)C=C2C1=CC=C1[C@@]2(C)CC[C@@]2(C)[C@@H]3C[C@](C)(C(=O)O)CC[C@]3(C)CC[C@]12C`, the Potency is 5.76 µM (active).

On to `Cc1sc2c(c1C)C(c1ccc(Cl)cc1)=N[C@@H](CC(=O)OC(C)(C)C)c1nnc(C)n1-2`, for which the “activity change, negative = inhibition” value was 31.9%.

As to `C/C(=C\c1csc(C)n1)[C@@H]1C[C@@H]2O[C@]2(C)CCC[C@H](C)[C@H](O)[C@@H](C)C(=O)C(C)(C)[C@@H](O)CC(=O)O1`, the “activity change, negative = inhibition” value was -0.361%.

Turning to `O=[N+]([O-])/C=C/c1ccc2c(c1)OCO2`, the Potency was 11.5 µM (active).

For `C=C(C)[C@@H]1CCC(C)=C[C@H]1c1c(O)cc(CCCCC)cc1O`, the Potency is 25.7 µM (active).

For the compound `COC(=O)[C@@]12OC[C@]34[C@H]([C@@H](O)[C@@H]1O)[C@@]1(C)CC(=O)C(O)=C(C)[C@@H]1C[C@H]3OC(=O)[C@H](OC(=O)/C=C(\C)C(C)C)[C@@H]24`, the “activity change, negative = inhibition” value is 3.25%.

On to `CC(C)[C@]12O[C@H]1[C@@H]1O[C@]13[C@]1(O[C@H]1C[C@H]1C4=C(CC[C@@]13C)C(=O)OC4)[C@@H]2O`, for which the “activity change, negative = inhibition” value is 7.8%.

Regarding `CC(C)[C@]12O[C@H]1[C@@H]1O[C@@]13[C@@]1(C)CCC4=C(COC4=O)[C@@H]1C[C@@H]1O[C@@]13C2=O`, the “activity change, negative = inhibition” value was 3.97%.

As for `Cc1[nH]ncc1-c1cc2nc([C@@H]3CC4CCN3CC4)[nH]c(=O)c2s1`, the “activity change, negative = inhibition” value was 6.86%.

On to `O=C1/C(=C\c2ccccc2)C[C@@]2(O)[C@H]3Cc4ccc(O)c5c4[C@@]2(CCN3CC2CC2)[C@H]1O5`, for which the Potency was 10.2 µM (active).

Consider `CCn1cnc2c(Nc3cccc(Cl)c3)nc(N[C@@H]3CCCC[C@@H]3N)nc21`, for which the Potency is 25.7 µM (active).

Take `COc1cccc2c1C(=O)c1c(O)c3c(c(O)c1C2=O)C[C@@](O)(C(=O)CO)CC3OC1CC(N2CCOC(OC)C2)C(O)C(C)O1` (stereo not given in full): the “activity change, negative = inhibition” value was 1.3%.
